Results on 3 molecules are retold here after PubChem BioAssay AID588477 (NMMLSC, 2011).

Activity calls are given as the source filed them.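 Rule for the calls: active = valid curve fit with half-effect dose at most 10 µM and total binding change across doses of 30 points or more; inactive = the rest.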

The test in a line: inhibitors of Bodipy-GTP binding across eight GTPases, SAR follow-up, selectivity assay for Cdc42 probe extension project, biochemical, round 1 SAR, Mg buffer, multiplex flow cytometry (AID 588477). The conditions noted are these: GST-GTPase beads, Rac constitutively active; series mostly up to 100 µM.
Regarding `NS(=O)(=O)c1ccc(N2N=C(c3ccccc3)CC2c2ccccc2)cc1` (stereo not drawn), the result was inactive.

Turning to `O=C(C#Cc1ccccc1)c1cccc([N+](=O)[O-])c1`, the outcome was inactive. Consider `COc1ccc(C2CC(c3ccccc3)=NN2c2ccc(S(N)(=O)=O)cc2)cc1` (stereo not drawn), for which the outcome was inactive.
